Screening results from PubChem.
Menin MLL FP TR = menin-MLL binding inhibition, Texas Red mutant peptide; O00255; Menin + Texas Red MLL mutant peptide, fluorescence polarization; Potency, µM (titrated, usually from 61.6 µM), hits mostly inhibitors; 270,000 tested, 0.23% active; AID 1768; active = well fitted inhibition curve with a large enough effect in the polarisation, with a control signal flat, not every such curve was filed as active; inconclusive = small, poorly fitted or top-dose-only effect, or effect the other way, or a change in a side signal; inactive = no such curve, though single readings can be large or run the other way; the % refers to the polarisation
Tb PFK inh-1 = T. brucei PFK enzyme inhibition | AID 485367 | T. brucei PFK, ADP-Glo luminescence | 330,000 tested, 0.17% active | Potency, µM (highest dose often 57.5 µM), hits mostly inhibitors | O15648; note: nearly all actives have a fitted effect of over 60% in size
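Compounds were pin-transferred as a titration series up to 57 uM into substrate buffer (0.5 mM F6P, 0.1 mM ATP, pH 8.0), then 1.25 nM PFK was added and reactions ran 45 min before ADP-Glo detection.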
RGS12 GoLoco inh = inhibitors of human Gai1-RGS12 GoLoco interaction (red fluorophore); 230,000 tested, 0.44% active; Potency, µM (doses to about 61.6 µM), actives largely listed as inhibitors; Gai1:RGS12 GoLoco peptide FP, rhodamine, 10 min; AID 880; active = well fitted inhibition curve with a large enough effect, not every such curve was filed as active; inactive = no such curve, though single readings can be large or run the other way; note: nearly all actives have a fitted effect of over 30% in size
CXXC DNA block = inhibitors of human MLL CXXC domain-DNA interaction | Potency, µM (highest dose often 115 µM), usual class: inhibitors | MLL-CXXC / FITC-HOXA9 DNA fluorescence polarization | 290,000 tested, 0.037% active; active = well fitted inhibition curve with a large enough effect in the polarisation, with a control signal flat, not every such curve was filed as active; inconclusive = small, poorly fitted or top-dose-only effect, or effect the other way, or a change in a side signal; inactive = no such curve, though single readings can be large or run the other way; the % refers to the polarisation
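Purified MLL-CXXC (added from a 7 uM solution) was preincubated 5 min at ambient with pinned compounds in 50 mM Tris-HCl pH 7.5, 50 mM NaCl, 1 mM DTT, 0.05% BSA. Fluorescein-labeled HOX-A9 DNA (50 nM solution) followed, 30 min, then polarization read.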
Menin-MLL FL inh = menin-MLL binding inhibition, fluorescein peptide; 290,000 tested, under 10 active; Fluorescence polarization, fluorescein-MLL peptide displacement from menin; AID 1766; FP activity change, % at 61.4 µM; active = well fitted curve in the direction sought with a large enough effect in the polarisation, not every such curve was filed as active; inconclusive = small, poorly fitted or top-dose-only effect, or effect the other way, or a change in a side signal; inactive = no such curve, though single readings can be large or run the other way; the % refers to the polarisation
Tb PFK KinaseGlo = inhibits T. brucei PFK measured by ATP depletion | shares compounds with Tb PFK inh-1 | Tb PFK enzyme, ATP depletion, Kinase-Glo Plus luminescence | Potency, µM (doses to about 57.5 µM) | 1,100 tested, 47% active | AID 504636; calls by dose curve; note: nearly all actives have a fitted effect of over 60% in size
Tb PFK inh-2 = validation of T. brucei phosphofructokinase inhibitors; shares compounds with Tb PFK inh-1; purified T. brucei PFK, ADP-Glo luminescence, 45 min; Potency, µM (highest dose often 57.5 µM), most hits filed as inhibitors; 1,100 tested, 41% active; AID 504637; note: nearly all actives have a fitted effect of over 60% in size
Hits are given with their value; 0 = inactive; ? = inconclusive; - = no result shown; ! = a repeat was not active; [ ] = remark or other dose. Only some compounds are listed: those with a hit (about 0.43% of all), similar ones and a draw of the others. Unless noted, calls come from the whole dose curve; as a rule, active = well fitted inhibition curve with a large enough effect; inconclusive = small, poorly fitted or top-dose-only effect, or effect the other way; inactive = flat fitted curve, though single readings scatter.

SMILES | Menin MLL FP TR | Tb PFK inh-1 | RGS12 GoLoco inh | CXXC DNA block | Menin-MLL FL inh | Tb PFK KinaseGlo | Tb PFK inh-2
N=c1ccn(Cc2c(Cl)cccc2Cl)cc1 | - | 0 | 0 | 0 | 0 | - | -
Cc1ccc(NCc2ccc([N+](=O)[O-])s2)cc1 | ? | 0 | - | 0 | 0 | - | -
Cc1noc(C)c1COc1ccc(C(=O)NNC(=O)c2ccccc2O)cc1 | - | 5.36µM | - | - | - | 0 | 0
O=c1c2ccccc2sn1-c1nccs1 | 0 | 8.49µM | 15.8µM | 0 | 0 | ? | ?
S=C(NCc1ccccc1)N1CCN(c2cccc(Cl)c2)CC1 | ? | 26.9µM | 0 | 0 | 0 | 23.9µM | 26.9µM
O=C(NCCc1ccccc1)c1ccc(Cn2c(SCc3cccc(F)c3)nc3cccnc32)cc1 | - | 0 | - | - | - | - | -
COCCn1c(SCCN2CCOCC2)nc2c1c(=O)[nH]c(=O)n2C | 0 | ? | 0 | 0 | 0 | 21µM | 34µM
O=c1c2cc(F)ccc2sn1-c1ccccc1 | - | 6.75µM | - | - | - | ? | ?
COCCn1c(=O)c(C)nc2cnc(N3CCN(C)CC3)nc21 | 0 | - | 0 | - | 0 | - | -
CC(C)N(CCc1ccncc1)C(=O)Nc1ccc(F)cc1 | 0[11.7 µM] | 0 | 0 | 0 | 0 | - | -
COc1ccccc1NC(=O)CSc1nnc(COc2ccc(Cl)cc2)n1Cc1ccco1 | 0 | 0 | 0 | 0 | 0 | - | -
CS(=O)(=O)NNC(=O)C1Cc2c(ccc3ccccc23)O1 (configuration not stated) | 0 | ? | - | 0 | 0 | 0 | ?
COc1cc(OC)cc(C(=O)OCC(=O)NCc2ccco2)c1 | - | 15.1µM | - | - | - | ? | ?
CCN(CC)c1ccc(/C=C2\C(=O)N(c3nnc(C)c(=O)[nH]3)N=C2C)cc1 | - | ? | 0 | 0 | ? | ? | 13.5µM
O=C(COC(=O)c1cccc(N2C(=O)c3ccccc3C2=O)c1)Nc1ccccc1 | 0 | 0 | 0 | 0 | 0 | - | -
Cc1cccc(N2CCN(C(=O)Cn3sc4nc(C)cc(C)c4c3=O)CC2C)c1 (configuration not stated) | 0 | 15µM | 1.4µM | 0 | ? | 0 | 0
O=C(Nc1cccc(Cl)c1)c1cccc(N2C(=O)C3CC=CCC3C2=O)c1 (configuration not stated) | 0 | 26.9µM | - | 0 | 0 | 6.01µM | 13.5µM
CCn1c(CCCc2ccc(OC)c(C)c2)n[nH]c1=S | 0 | 0 | 0 | 0 | 0 | - | -
N#Cc1cccc(NC(=O)COC(=O)c2cccc(N3C(=O)c4ccccc4C3=O)c2)c1 | ? | ? | 0 | 0 | 0 | ? | ?
Cc1cc2oc(=O)cc(CNc3ccccc3F)c2cc1O | ? | 0 | - | 0 | 0 | - | -
CC(C)CNC(=O)c1cnn2c(C(F)(F)F)cc(C(F)(F)F)nc12 | - | 0 | 0 | 0 | 0 | - | -
CC(=O)NC1=NC(=O)/C(=C/c2cc(C)n(-c3ccc(NC(C)=O)cc3)c2C)S1 | 0 | 0 | 0 | ? | ? | - | -
C=CCn1c(=O)[nH]c2cc(C(=O)N3CCN(c4ccc(C(C)=O)cc4)CC3)ccc2c1=O | 0 | ? | 0 | 0 | 0 | ? | ?
CCn1cc(/C=N\NC(=O)Cc2ccc(Cl)cc2)cn1 | 0 | 19µM | 0 | 0 | 0 | 7.57µM | 15.1µM
O=C(N/N=C/c1ccco1)C1COc2ccccc2O1 (configuration not stated) | 0 | ? | 0 | 0 | 0 | ? | ?
SMILES | Menin MLL FP TR | Tb PFK inh-1 | RGS12 GoLoco inh | CXXC DNA block | Menin-MLL FL inh | Tb PFK KinaseGlo | Tb PFK inh-2
O=C(Nc1cccc(N2C(=O)C3CCCCC3C2=O)c1)c1ccccc1 (configuration not stated) | - | 0 | - | 0 | - | - | -
COc1cccc(OC)c1-c1nn2c(-c3cc(-c4ccccc4)n[nH]3)nnc2s1 | 0 | ? | 0 | 0 | 0 | 0 | ?
O=C1N=c2ccccc2=C1c1sc(Nc2ccc(O)cc2)nc1O | ? | ? | 0 | 0 | ? | 0 | 0
Clc1ccccc1CSC1=NCCCN1 | 0 | 0 | 0 | ? | 0 | - | -
CN1CCN(C(=O)c2ccc(CSc3nc4ccncc4n3Cc3ccc(F)cc3)cc2)CC1 | 0 | 0 | 0 | 0 | 0 | - | -
O=c1c2ccccc2nc2n1CCC2 | 0 | ? | 0 | 0 | 0 | 27µM | 17µM
CCOc1ccccc1N(CC)C(=O)c1nn(C)c2c1CSc1ccccc1-2 | 0 | 0 | - | 0 | 0 | - | -
CCOc1ccc(NC(=S)NN(C)C(=S)Nc2ccc(OCC)cc2)cc1 | 0 | 0 | 0 | 0 | 0 | - | -
C/C=C/C=C/C(=O)N1CC2(CC(c3cccc(NC(=O)CCCCC)c3)=NO2)C[C@H]1C(N)=O (some centres not stated) | - | ? | 0 | 0 | 0 | ? | ?
O=C(Cc1ccc(Cl)cc1)N/N=C/c1cccc(O)c1 | 0 | 9.53µM | - | 0 | 0 | 10.7µM | 12µM
O=C(NCCN1CCOCC1)c1ccc(CSc2nc3ccncc3n2Cc2ccc(F)cc2)cc1 | 0 | ? | 0 | 0 | 0 | ? | ?
O=C(COc1ccc(F)cc1Cl)Nc1ccc(S(=O)(=O)Nc2nccs2)cc1 | - | 1.2µM | - | - | - | 0.95µM | 1.1µM
CN(C(=O)Nc1ccc(Cl)c(Cl)c1)c1ccccc1C(=O)O | 0 | 15.1µM | 0 | 0 | 0 | ? | ?
O=C(COC(=O)Cc1ccc(F)cc1)Nc1ccc2[nH]c(=O)[nH]c2c1 | - | ? | - | - | - | ? | ?
COc1ccc(C(=O)Nc2sc3c(c2C(N)=O)CCCC3)cc1OC | ? | - | - | - | 0 | - | -
OC[C@@H]1O[C@@H](Oc2ccc(O)cc2)[C@H](O)[C@@H](O)[C@@H]1O | 0 | - | - | - | 0 | - | -
Cc1ccc(C)c(CSc2nnc([C@@H]3CCCN3)o2)c1 | - | 0 | 0 | 0 | 0 | - | -
COC(=O)NCc1ccc(CNC(=O)OC)cc1 | 0 | 0 | 0 | 0 | 0 | - | -
O=C(N/N=C\c1ccc(Br)o1)C1COc2ccccc2O1 (configuration not stated) | 0 | ? | 0 | 0 | 0 | - | -
CCOC(=O)CC(NS(=O)(=O)c1ccc2[nH]c(=O)sc2c1)c1ccc(C)cc1 (configuration not stated) | 0 | 0 | - | 0 | 0 | - | -
O=C(O)c1cc(N2N=C(C(F)(F)F)/C(=C/C=C/c3ccco3)C2=O)ccc1Cl | ? | 17µM | 0 | 0 | ? | 4.8µM | 5.4µM
O=S1(=O)CCOC(CO)CN1Cc1ccc(Cl)c(Cl)c1 (configuration not stated) | - | ? | - | - | - | ? | ?
Cc1ccccc1-n1sc2cc(F)ccc2c1=O | 0 | 2.69µM | 28.2µM | 0 | 0 | ? | 10.7µM
CO[C@H]1OC2O[C@@]3(C)CC[C@H]4[C@H](C)CC[C@@H]([C@H]1C)[C@@]24OO3 (some centres not stated) | 0 | - | 0 | 0 | 0 | - | -
CN(CC(=O)NCc1cccs1)CC(=O)Nc1ccc(F)c(F)c1F | - | 0 | - | 0 | - | - | -
CCCn1c2ccccc2c2cnn(CC(=O)N3CCN(C4CCCCC4)CC3)c(=O)c21 | 0 | 0 | - | 0 | 0 | - | -
COc1cc2c(cc1OC)C(c1ccccc1)N(C(=O)c1cccc(S(C)(=O)=O)c1)CC2 (configuration not stated) | 0 | 0 | - | 0 | 0 | - | -
O=[N+]([O-])c1cc2c(cc1Br)CCN2 | 0 | 3.38µM | 0 | 0 | 0 | 4.26µM | 6.01µM
O=C(NC(=S)Nc1ccc(Br)c(Cl)c1)C1CC1 | - | 0 | - | 0 | - | - | -
C=CCn1c(SCCN2CCOCC2)nc2c1c(=O)[nH]c(=O)n2C | 0 | 0 | 0 | 0 | 0 | - | -
